Measured values published in PubChem BioAssay AID485344 (National Center for Advancing Translational Sciences (NCATS), 2010).
Among all 340,000 compounds or so, about 6,900 (2%) were called active. Rule as the data show it: active = inhibition above about 30%; inactive = below that, where a call was filed. The sample as a whole holds a higher share of actives than the screen did.

biological target: D(2) dopamine receptor (Homo sapiens) (UniProt P14416); assay: HTS Assay for Allosteric Antagonists of the Human D2 Dopamine Receptor: Primary Screen for Antagonists; conditions: HEK293 TREx D2 cells, calcium flux, dopamine EC80; at 10 µM; stronger effect = higher value; also: 0% is about no effect
Summary of the method: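 In this primary screen, negative modulation is detected by tracking calcium flux after an EC80 dopamine challenge in inducible HEK293 T-REx D2 cells preexposed to test compound for 180 s.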

Chain of D(2) dopamine receptor (Homo sapiens) (P14416 whole entry, looked up): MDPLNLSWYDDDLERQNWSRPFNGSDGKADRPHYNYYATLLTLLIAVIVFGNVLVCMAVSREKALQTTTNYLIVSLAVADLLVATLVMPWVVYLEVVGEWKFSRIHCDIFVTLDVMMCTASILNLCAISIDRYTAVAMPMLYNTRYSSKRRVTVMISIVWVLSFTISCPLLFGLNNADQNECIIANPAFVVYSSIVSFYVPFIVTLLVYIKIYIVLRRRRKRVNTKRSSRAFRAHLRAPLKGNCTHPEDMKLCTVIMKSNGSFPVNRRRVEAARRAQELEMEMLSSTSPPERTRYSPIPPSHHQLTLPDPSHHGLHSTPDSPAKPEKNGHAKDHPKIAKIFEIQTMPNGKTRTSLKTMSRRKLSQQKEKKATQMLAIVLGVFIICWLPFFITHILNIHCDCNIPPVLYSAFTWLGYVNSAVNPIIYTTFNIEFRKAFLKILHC

Row | SMILES | inhibition
1 | Cc1ccc(S(=O)(=O)Nc2nc(CN3CCOCC3)nc3sc(C)c(C)c23)cc1 | -2.97% (inactive)
2 | O=C(CN1CCc2ccccc2C1)Nc1cccc(S(=O)(=O)N2CCOCC2)c1 | -6.15% (inactive)
3 | COCCCNC(=O)C1CC(=O)N(c2ccc(C)cc2)C1 (configuration not stated) | -5.47% (inactive)
4 | C/C=C/c1ccc(OCCCCN2CCC(C)CC2)c(OC)c1 | 45.6% (active)
5 | COc1cc(OC)cc(C(=O)NC(=S)N2CCN(c3ccc(C(F)(F)F)cc3[N+](=O)[O-])CC2)c1 | 30% (active)
6 | COc1ccc(CCC(=O)N2CCN(S(=O)(=O)c3ccc(OC)cc3)CC2)cc1 | -16.3% (inactive)
7 | CCN(CC)CCCNC(=O)c1ccc2c(=O)n(Cc3ccc4c(c3)OCO4)c(=S)[nH]c2c1 | 16.5% (inactive)
8 | CC1CCCN(CC(O)COCc2ccccc2)C1 (configuration not stated) | 10.7% (inactive)
9 | Cc1ccc2nc(Nc3ccccc3)cc(C)c2c1 | -16.8% (inactive)
10 | N#Cc1ccc(C(c2nnnn2CCc2ccccc2)N2CCCCCC2)cc1 (configuration not stated) | -12.6% (inactive)
11 | Nc1nnc(SCC(=O)NCC(=O)Nc2ccc(F)c(F)c2F)s1 | 17.4% (inactive)
12 | CSCCC(NC(=O)c1ccccc1)C(=O)N1CCCCCCC1 (configuration not stated) | -18.4% (inactive)
13 | Cc1ccc(Cl)cc1NC(=O)COC(=O)CC(C)(C)C | 40.7% (active)
14 | Cc1ccc(NC(=O)Nc2cccc(C(F)(F)F)c2)nc1 | -7.91% (inactive)
15 | CNCC(O)CN1CCN(c2ccccc2OC)CC1 (configuration not stated) | -12.4% (inactive)
16 | CC1Cc2ccccc2N1C(=O)c1cc2sccc2n1Cc1ccccc1 (configuration not stated) | 8.45% (inactive)
17 | CC(Sc1nnc(C2CC2)n1C1CC1)C(=O)Nc1ccc(C(N)=O)cc1 (configuration not stated) | -13.1% (inactive)
18 | CCOc1ccc(CCNC(=O)COC(=O)CCS(=O)(=O)c2ccc(C)cc2)cc1OCC | -15.8% (inactive)
19 | Cc1ccc(OCCC(=O)OCC(=O)N2c3ccccc3NC(=O)C2(C)C)cc1 | 21.8% (inactive)
20 | CC1CCCC(NC(=O)c2cc(S(=O)(=O)N3CCCCC3)ccc2Cl)C1C (configuration not stated) | -4.83% (inactive)
21 | O=C(C1CC(=O)N(C2CCCC2)C1)N1CCN(c2cccc(C(F)(F)F)c2)CC1 (configuration not stated) | 11.8% (inactive)
22 | COCCNc1nnc(SCC(=O)NNC(=O)c2ccco2)s1 | -27.3% (inactive)
23 | Cc1sc2nc(CSCC(=O)Nc3c(Cl)cccc3Cl)[nH]c(=O)c2c1C | 43.2% (active)

Row | SMILES | inhibition
24 | CCN(C(=O)COC(=O)Cc1c(F)cccc1Cl)c1c(N)n(Cc2ccccc2)c(=O)[nH]c1=O | 4.82% (inactive)
25 | COc1ccccc1C(=O)Nc1ccc(C)c(S(=O)(=O)N2CCCCC2)c1 | 9.57% (inactive)
26 | Cc1[nH]c2ccccc2c1C(=O)CN1CC(C)CC(C)C1 (configuration not stated) | 14.4% (inactive)
27 | Cc1cc(C)n2nc(C(=O)OCC(=O)N(C)CC(=O)Nc3ccc(F)cc3)nc2n1 | 7.08% (inactive)
28 | CN(C)C(=O)N=NC(=O)N(C)C | 6.75% (inactive)
29 | Cc1cc(NC(=O)CCC2COc3ccccc3O2)no1 (configuration not stated) | 16.6% (inactive)
30 | Cc1nn(Cc2ccccc2)c(C)c1C(=O)NCCCN1CCCC1=O | 0.482% (inactive)
31 | CCn1c(SCC(=O)Nc2nccs2)nnc1-c1ccncc1 | 10.6% (inactive)
32 | COc1ccc(S(=O)(=O)Nc2cc(C)on2)cc1NC(C)=O | 15.7% (inactive)
33 | COc1ccc(NC(=O)c2cn(-c3ccccc3)nc2SC)cc1 | 60.7% (active)
34 | O=C(CNS(=O)(=O)c1ccccc1)N1CCN(C(=O)c2ccco2)CC1 | -2.75% (inactive)
35 | O=C(CCc1nc(-c2ccccc2)no1)Nc1cccc(C(=O)NC2CC2)c1 | -8.46% (inactive)
36 | COc1ccc(OCCCCN2CCC(C)CC2)cc1 | 7.68% (inactive)
37 | CCc1ccc(CCC(=O)Nc2ccc(S(N)(=O)=O)cc2)o1 | 43.5% (active)
38 | Cc1nnc(SCC(N)=O)n1CC1CCCO1 (configuration not stated) | 32.8% (active)
39 | O=C(COC(=O)CNC(=O)c1ccco1)Nc1ccc(F)cc1 | -3.88% (inactive)
40 | Cc1ccc2nnn(Cc3cccc(C(C)(C)C)c3O)c2c1 | 6.04% (inactive)
41 | N=C1C(c2nc3ccccc3s2)=C(O)CN1NC(=O)c1ccc([N+](=O)[O-])cc1 | 42.3% (active)
42 | COc1ccc(-c2cc(=O)c3c(O)cc(O[C@@H]4O[C@H](CO[C@@H]5O[C@@H](C)[C@H](O)[C@@H](O)[C@H]5O)[C@@H](O)[C@H](O)[C@H]4O)cc3o2)cc1O | 3.3% (inactive)
43 | CCNC(=O)N1CCN(S(=O)(=O)c2ccc3c(c2)OCCCO3)CC1 | 11.7% (inactive)
44 | O=S(=O)(Nc1cc(Cl)ccc1N1CCOCC1)c1ccccc1Cl | -22.2% (inactive)
45 | O=C(Nc1ccccc1F)c1ccc(S(=O)(=O)N2CCCCCC2)cc1 | -10.1% (inactive)
46 | O=C(CCCCCn1c(=O)[nH]c2ccccc2c1=O)NCCc1c[nH]c2ccccc12 | 39.1% (active)

Row | SMILES | inhibition
47 | CCOc1ccc(C(=O)CCC(=O)NC2=NCCS2)cc1 | -11.7% (inactive)
48 | CC(=O)Nc1cccc(C(=O)OCC(=O)Nc2nnc(-c3ccccc3)o2)c1 | -0.603% (inactive)
49 | COc1ccc(OC)c(CNC(=O)C2CCCN(c3nc4ccccc4o3)C2)c1 (configuration not stated) | -3% (inactive)
50 | C[C@@H]1NC(=O)[C@@]2(C)[C@@H](c3ccccc3)[C@H]3COc4ccccc4[C@@H]3N2C1=O | -7.78% (inactive)
51 | Cc1ccccc1N1CCN(CCCOc2ccc3c(C)cc(=O)oc3c2)CC1 | 109% (active)
52 | COc1ccc(CNC(=O)COc2ccccc2C(=O)c2cnn(-c3ccccc3)c2)cc1OC | 7.52% (inactive)
53 | CC(C)n1ncc2c(C(=O)NCc3ccccc3CN(C)C)cc(C3CC3)nc21 | 79.9% (active)
54 | COc1cccc(N2CCN(CC(=O)Nc3ccnn3C3CCCC3)CC2)c1 | 19.5% (inactive)
55 | CCC(C)C(N=C1NS(=O)(=O)c2ccccc21)C(=O)N1CCC(C)CC1 (configuration not stated) | 17% (inactive)
56 | Cn1c(-c2ccc(F)cc2)cc2onc(-c3ccccc3Cl)c2c1=O | 8.07% (inactive)
57 | O=C(CCNC(=O)c1ccc(Br)cc1)NCC(c1ccco1)N1CCCCC1 (configuration not stated) | 17% (inactive)
58 | CCN(CC)S(=O)(=O)c1ccc(OC)c(NC(=O)CCc2c(C)noc2C)c1 | 5.64% (inactive)
59 | Cc1ccc(C)c(NC(=O)C(c2ccccc2)N2CCN(CC(=O)NC3CC3)CC2)c1 (configuration not stated) | 5.16% (inactive)
60 | Cc1cc(C)c(C#N)c(SCC(=O)N(CC(C)C)C2CCS(=O)(=O)C2)n1 (configuration not stated) | 6.67% (inactive)
61 | COc1ccccc1/C=C/C=N/NC(=O)CN1CCN(Cc2ccccc2)CC1 | -10.7% (inactive)
62 | CCOC(=O)[C@H]1[C@H]2COc3ccc(C)cc3[C@@H]2N2C(=O)CN(Cc3ccc(F)cc3)C(=O)[C@@]12C | -3.67% (inactive)
63 | CN(CC(=O)Nc1ccc(OC(F)(F)F)cc1)C(=O)C1CCC1 | -3.8% (inactive)
64 | CCOc1ccccc1C(=O)NC1CC2CCCC(C1)N2Cc1ccccc1 (configuration not stated) | 92.5% (active)
65 | Cc1ccc(C)c(NC(=O)CN(C)C(=O)c2ccc3ncsc3c2)c1 | 17.4% (inactive)
66 | COc1ccccc1C(=O)NC(CCSC)C(=O)NNC(=O)c1csc(N2CCOCC2)n1 (configuration not stated) | 6.58% (inactive)
67 | Cc1[nH]c2ccccc2c1/C=N/NC(=O)CNC(=O)c1ccc2c(c1)OCO2 | -12.8% (inactive)
68 | COc1ccccc1N1CCN(C(=O)C2Cc3ccccc3CN2C(=O)c2ccco2)CC1 (configuration not stated) | -23.2% (inactive)
69 | CC(=C1C(=O)c2ccccc2C1=O)N1CCN(c2ccccn2)CC1 | 56.1% (active)

Row | SMILES | inhibition
70 | COc1ccc2c(C)cc(SCC(=O)NCC3CCCO3)nc2c1 (configuration not stated) | 0.454% (inactive)
71 | CN(C(=O)COC(=O)c1cc(=O)[nH]c2ccccc12)C1CCCCC1 | 6.97% (inactive)
72 | CCc1ccc(-c2nn(-c3ccccc3C)cc2C(=O)N2CCN(C3CCS(=O)(=O)C3)CC2)cc1 (configuration not stated) | 3.49% (inactive)
73 | Cc1cc(S(=O)(=O)NC2CCCCC2)ccc1OCC(=O)NCc1cccnc1 | -3.46% (inactive)
74 | Cc1cccc(NC(=O)C2CCCN(C(=O)NCc3ccccc3)C2)c1C (configuration not stated) | -14.3% (inactive)
75 | CSc1ccc(CCNC(=O)CS(=O)(=O)Cc2nc(-c3ccccc3F)oc2C)cc1 | -16.4% (inactive)
76 | Cc1cccc(C)c1OCC(O)CN1CCCCC1 (configuration not stated) | 13.3% (inactive)
77 | O=C(NC1CCN(Cc2ccccc2)CC1)c1cc(Br)c(Br)[nH]1 | 78.3% (active)
78 | NS(=O)(=O)c1ccc(NC(=O)COC(=O)CCc2c[nH]c3ccccc23)cc1 | 2.49% (inactive)
79 | Cc1cccc(NC(=O)CN2CCN(CC(=O)NCC3(N4CCCCC4)CCCCC3)CC2)c1C | 6.75% (inactive)
80 | Cc1ccc(-c2nn(-c3ccccc3)cc2/C=N/NC(=O)c2ccc3c(c2)OCO3)cc1 | 31.8% (active)
81 | O=C(COC(=O)c1ccccc1Cl)NC1CCCCCCC1 | 40.2% (active)
82 | CCN1CCN(C(=O)Cn2nc(C)n3c(cc4c(OC)cccc43)c2=O)CC1 | 35.3% (active)
83 | CN(CC(=O)Nc1ccc(Cl)cc1)CC(=O)Nc1cccc2ccccc12 | -6.32% (inactive)
84 | O=C(O)CN1c2cccc3cccc(c23)S1(=O)=O | 14.3% (inactive)
85 | CCn1cc(C(=O)N2CCN(C3CCCCC3)CC2)c2cc(OC)c(OC)cc2c1=O | 2.69% (inactive)
86 | CCCC[C@H]1COCCS(=O)(=O)N1Cc1cccc(Cl)c1 | 0.354% (inactive)
87 | CCOC(=O)c1c(C)oc(C)c(C(=O)OCC)c1=O | -5.88% (inactive)
88 | O=C(CN1CCN(C/C=C/c2ccccc2)CC1)Nc1ccc(F)cc1F | 6.36% (inactive)
89 | Cc1ccc(S(=O)(=O)N2CCC(C(=O)OCC(=O)N(C)c3ccccc3)CC2)cc1C | -7.26% (inactive)
90 | O=C(c1cccc(Cl)c1)N1CCN(Cc2ccccc2)CC1 | 7.63% (inactive)
91 | COc1ccccc1N1CCN(C(=O)c2ccc(Cl)c(S(=O)(=O)N3CCCC3)c2)CC1 | -0.604% (inactive)
92 | CCC(c1nnc(SCC(=O)NNC(=O)c2ccccc2)n1Cc1ccccc1)N(C)C (configuration not stated) | -24.9% (inactive)
